This is a sample that favours compounds with a hit; in the whole collection about 3.1% have one here.
INS-1E GSIS act: GLuc luminescence reporter in INS-1E cells, primary screen for activators of glucose-dependent secretion of insulin; INS-1E GLuc reporter insulin secretion, 2-3 h; activation, % at 16.6 µM; 0.61% of 370,000 active;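 active = lowest replicate activation of at least 40%, so every replicate reaches that level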
Statin myotox sup: suppressors of statin myotoxicity in C2C12 myotubes, primary screen, cell-based, single point, plate reader; C2C12 myotubes + simvastatin, ATP luminescence, 48 h; scaled: DMSO 0, geranylgeraniol control 100; rescue of ATP level, % at 7.49 µM; AID 602340, 2012; 0.78% of 330,000 active;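 active = mean ATP rescue above about 67%, or every replicate alone reaching that limit, limit read from the data, passing the limit was not always enough; inconclusive = no clear call, values can overlap the other calls; inactive = mean under the limit and some replicate under it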;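 note: myotubes were challenged with 10 µM simvastatin during compound exposure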
EWS-Fli block: EWS/Fli-driven NR0B1 reporter inhibitors, primary screen, A673 cells, NR0B1 luciferase, luminescence, MLPCN library | viability-normalised | 0.67% of 350,000 active | inhibition, % at 12.6 µM;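 active = mean inhibition of at least 50% after viability correction, with every replicate also passing that limit; inconclusive = mean reaches 50% but only one of two replicates passes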;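 note: firefly luciferase signal divided by Alamar Blue viability fluorescence both relative to DMSO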
PAX8 reporter: inhibitors of PAX8-driven TPO luciferase reporter, primary screen, RMG-I cells, single concentration; SteadyGlo, 24 h; inhibition, % at 12.6 µM; 1.2% of 360,000 active;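 active = mean replicate inhibition at least 60% with every replicate also reaching 60%; inconclusive = only one of the two criteria is met; inactive = mean below 60% and not all replicates reaching 60%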;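 note: luciferase light reporting Pax8 driven TPO promoter activity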
Env fusion inh: inhibitors of HIV-1 Env-driven cell-cell fusion, primary screen, HeLa-JRFL effector, CEM21 target cells, luciferase | 1.1% of 360,000 active | inhibition, % at 12.3 µM;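 active = mean replicate inhibition score of at least 50 and every replicate individually at or above 50; inconclusive = only one of the two criteria met; inactive = mean below 50 and not all replicates reaching 50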
miR-122 sensor: miR-122 Renilla sensor signal increase in Huh7, primary screen, miR-122 inhibitor project, cell-based, single point, plate reader | activation (reporter increase), % at 12.5 µM | Huh7 miR-122 Renilla luciferase sensor, 48 h; neutral wells = 0, positive control = 100 | 0.3% of 340,000 active;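 active = mean replicate activation score at least 90 and every replicate individually at or above 90; inconclusive = only one of the two criteria met; inactive = neither criterion met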;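 note: higher luciferase means less miR-122 activity so hits act as miR-122 inhibitors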
Of the large screens only hits and unclear results are named; the others gave an inactive call; [ ] = remark or other dose.

CC(C)(C)c1nnc(NC(=O)CCS(=O)(=O)c2ccccc2)s1	PAX8 reporter 97
CC(C)NCC(=O)Nc1c2c(nc3ccccc13)CCC2	none (no result: INS-1E GSIS act, Statin myotox sup)
CO[C@@H]1CN(C)C(=O)c2ccc(NC(=O)C3CC3)cc2OC[C@H](C)N(CCc2ccccc2)C[C@@H]1C	none
CCOC(=O)C1=C(C)Nc2ccccc2N=C1NC(=O)c1cccc(S(=O)(=O)N(C)C)c1	Statin myotox sup 111 (no result: EWS-Fli block)
CC1(C(=O)NCc2ccccc2)Cc2c(-c3ccc4c(c3)OCO4)ccnc2O1 (stereo not drawn)	none
O=C(C[C@H]1C=C[C@@H](NC(=O)Nc2ccccc2F)[C@@H](CO)O1)NCc1ccc(-c2ccccc2)cc1	Env fusion inh 84[16.7 µM] (no result: Statin myotox sup, PAX8 reporter, miR-122 sensor)
O=C(Nc1ccc(Br)cn1)c1cccc(S(=O)(=O)N2CCCC2)c1	Env fusion inh 56.5 (no result: INS-1E GSIS act)
Cc1cccc(COC[C@H](Cc2ccccc2)N2CCN(C(=O)c3cccc(C)c3)CCC2=O)c1	none (no result: Statin myotox sup, miR-122 sensor)
COc1cc(N2CCC(O)CC2)ccc1Nc1nnc(Cl)c(Nc2ccccc2S(C)(=O)=O)n1	none (no result: INS-1E GSIS act, EWS-Fli block, PAX8 reporter, Env fusion inh)
COc1ccc([C@@H]2[C@@H]3C(=O)N(C(C)(C)C)C(=O)[C@@H]3[C@]3(C)C(=O)N(c4ccc(C(F)(F)F)cc4)C(=O)N23)cc1	Env fusion inh 66
O=C(NC1CCCCC1)C(c1ccccc1)n1c(=O)c(-c2ccco2)nc2ccccc21 (stereo not drawn)	Env fusion inh 63 (no result: Statin myotox sup, miR-122 sensor)
COc1ccc([C@@H]2[C@@H]3C(=O)N(C(C)(C)C)C(=O)[C@@H]3[C@]3(CC(C)C)C(=O)N(c4ccccc4)C(=O)N23)cc1	Env fusion inh 81
C[C@@H]1CN([C@H](C)CO)C(=O)c2cc(NS(=O)(=O)c3cn(C)cn3)ccc2O[C@H]1CN(C)CC1CC1	none
CC1(C)C(=O)Nc2ccccc2N1C(=O)COC(=O)C12CC3CC(CC(O)(C3)C1)C2	Statin myotox sup 89 (no result: INS-1E GSIS act, EWS-Fli block, miR-122 sensor)
COc1ccc(-n2c(-c3ccccc3)nnc2-c2ccc(Cl)cc2)cc1	none (no result: INS-1E GSIS act, EWS-Fli block)
C[C@@H]1CCCCO[C@@H](CN(C)C(=O)Nc2ccc(C(F)(F)F)cc2)[C@H](C)CN([C@@H](C)CO)C(=O)c2cc(NS(=O)(=O)c3ccc(Cl)cc3)ccc2O1	PAX8 reporter 69 (no result: Statin myotox sup)
c1ccc2cc(N3CCCCC3)ccc2c1	none (no result: INS-1E GSIS act)
COc1ccc(-c2cn(CC[C@H]3CC[C@@H](NC(=O)Cc4ccccn4)[C@@H](CO)O3)nn2)cc1	PAX8 reporter 87.7 (no result: miR-122 sensor)
C[C@@H]1CN([C@@H](C)CO)C(=O)c2cc(NS(=O)(=O)c3ccc(F)cc3)ccc2O[C@@H](C)CCCCO[C@H]1CN(C)S(=O)(=O)c1ccc(F)cc1	none (no result: Statin myotox sup)
COc1ccc(Oc2ccc(/C=C/C(=O)c3ccc(O)cc3)cc2[N+](=O)[O-])cc1	EWS-Fli block 75 (no result: Statin myotox sup, miR-122 sensor)
CCNC(=O)C[C@H]1CC[C@H]2[C@@H](COC[C@H](O)CN2Cc2ccncc2)O1	none
Cc1ccc(NC(=O)c2cc(S(=O)(=O)NCCC3=CCCCC3)ccc2F)cc1	PAX8 reporter 64.1 (no result: INS-1E GSIS act, Statin myotox sup, Env fusion inh)
COP(=O)(OC)c1nc(-c2cccc3ccccc23)oc1NCCc1ccccc1	none (no result: Statin myotox sup, miR-122 sensor)
Cc1cccc(Nc2nc3c(s2)CCCC3)c1	none (no result: Statin myotox sup, EWS-Fli block)
COc1ccc(CN(C)C[C@@H]2Oc3ccc(NS(=O)(=O)c4ccc(Cl)cc4)cc3CC(=O)N([C@H](C)CO)C[C@H]2C)cc1	Statin myotox sup 95 (no result: Env fusion inh)
Cc1ccc(C(=O)OCC(=O)N2c3ccccc3NC(=O)C2(C)C)cc1S(=O)(=O)N1CCCCC1	Env fusion inh 59 (no result: miR-122 sensor)
O=[N+]([O-])c1ccc(Sc2nnnn2-c2ccccc2)nc1	PAX8 reporter 78 (no result: Statin myotox sup, miR-122 sensor)
COc1ccc(NS(=O)(=O)c2cc(NC(=O)c3sccc3C)ccc2N2CCOCC2)cc1	EWS-Fli block inconclusive, miR-122 sensor 188
COCCCN=C1NN=C(c2cc(C)n(-c3ccccc3)c2C)CS1	none
COc1ccc(C#Cc2cnc3c(c2)C(=O)N([C@H](C)CO)C[C@@H](C)[C@@H](CN(C)C(=O)Nc2cccc(OC)c2)O3)cc1	none (no result: PAX8 reporter)
CNC(=O)C[C@H]1CC[C@H]2[C@@H](COc3ccc(NC(=O)Nc4cccc(F)c4)cc3C(=O)N2C)O1	none
CCC(=O)N1[C@H](CO)[C@@H](c2ccc(-c3ccccc3)cc2)[C@@H]1CN(C)C(C)=O	none (no result: Env fusion inh)
CCCCc1c(-c2ccccc2OC)ncn1Cc1ccccc1	none (no result: Statin myotox sup, miR-122 sensor)
CC(/C=N/n1c(-c2ccc(Cl)cc2)n[nH]c1=S)=C\c1ccco1	none (no result: INS-1E GSIS act, Statin myotox sup)
CCOC(=O)C1=C(CC)Nc2ccccc2N=C1NC(=O)CCNC(C)=O	none
C[C@@H]1CN([C@@H](C)CO)C(=O)Cc2cc(NC(=O)CCCCCC(=O)Nc3ccccc3N)ccc2O[C@H]1CN(C)C(=O)Nc1ccc2c(c1)OCO2	none (no result: Statin myotox sup, Env fusion inh, miR-122 sensor)
CCCNC(=O)N1C[C@H](O)COC[C@@H]2O[C@H](CC(=O)NCc3ccncn3)CC[C@H]21	none
CCC(=O)Nc1ccc2c(c1)C(=O)N(C)[C@@H]1CC[C@@H](CC(=O)NCC3CCCCC3)O[C@@H]1CO2	none
CCSc1nnc(-c2cccnc2)n1-c1ccc(C)c(Cl)c1	INS-1E GSIS act 64 (no result: PAX8 reporter, Env fusion inh)
COCCCN(C(=S)NC(=O)C12CC3CC(CC(C3)C1)C2)c1c(N)n(Cc2ccccc2)c(=O)[nH]c1=O	Env fusion inh 84 (no result: Statin myotox sup)
CC1CCC(NCCNC(=O)c2ccco2)CC1 (stereo not drawn)	INS-1E GSIS act 44
C[C@@H]1CN([C@H](C)CO)C(=O)c2cc(NS(=O)(=O)c3ccc(Cl)cc3)ccc2O[C@@H](C)CCCCO[C@@H]1CN(C)Cc1ccc(C(F)(F)F)cc1	Env fusion inh inconclusive (no result: Statin myotox sup)
Cc1ccc2nc(-c3ccncc3)c(Nc3ccccc3)n2c1	PAX8 reporter 65 (no result: Statin myotox sup, Env fusion inh)
CCOc1ccc(-c2c(C#N)c(N)nc3c2c(=O)n(C)c(=O)n3C)cc1OC	Statin myotox sup 84 (no result: INS-1E GSIS act, EWS-Fli block, PAX8 reporter, Env fusion inh)
C[C@H]1CCCCO[C@@H](CN(C)C)[C@@H](C)CN([C@@H](C)CO)C(=O)c2cc(NS(=O)(=O)c3ccc(Cl)cc3)ccc2O1	none
Cc1cccc(COCC(Cc2ccccc2)N2CCN(C(=O)c3cccc(Cl)c3)CCC2=O)c1 (stereo not drawn)	Env fusion inh 66.2
CCC(=O)N1C[C@@H](C)[C@@H](OC)CN(C)C(=O)c2cc(NC(=O)CC(F)(F)F)ccc2OC[C@@H]1C	none (no result: Statin myotox sup, EWS-Fli block, Env fusion inh, miR-122 sensor)
O=C(C[C@@H]1CC[C@H]2[C@@H](COC[C@H](O)CN2Cc2ccc3c(c2)OCO3)O1)N1CCOCC1	none (no result: Env fusion inh)
CC(=O)C[C@@H](O)CC(=O)[C@@H]1OC(=O)CCCCCCc2ccccc21	Statin myotox sup 112

Screens: PubChem, Broad Institute
